The values that follow come from PubChem BioAssay (NCI).

The panel holds about 83,000 compounds, 20% with a hit somewhere; the sample as a whole holds those more often.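 Cell lines were cultured in 96-well plates, exposed to a single compound concentration, and assessed for percent growth 48 hours later.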 A number with no mark means an inactive call. Calls of active or inactive are those of the source. How the source made its calls: active means growth percent below 10; inactive means the rest.

What all share (test): NCI-60 one-dose screen, 48 h (100 = growth as untreated, 0 = no growth, -100 = all killed)
One test has as its system HCT-15 colon. The settings on record: 10 µM unless noted.
The next test concerns HT29 colon. The settings on record: 10 µM unless noted.
Another test relates to SNB-75 CNS. The settings on record: 10 µM unless noted.
For a further test, the system named is SNB-19 CNS. Conditions: 10 µM unless noted.
The next test concerns U251 CNS. Conditions: 10 µM unless noted.
A further test concerns PC-3 prostate. The settings on record: 10 µM unless noted.
For another test, the system named is SK-MEL-5 melanoma. Conditions: 10 µM unless noted.
The next test relates to UACC-62 melanoma. The settings on record: 10 µM unless noted.
Another test concerns LOX IMVI melanoma. The settings on record: 10 µM.
The next test relates to SK-MEL-28 melanoma. The settings on record: 10 µM unless noted.
For a further test, the system named is SK-MEL-2 melanoma. Conditions: 10 µM unless noted.
For another test, the system named is SN12C renal. Conditions: 10 µM unless noted.
The test system of the next test is UO-31 renal. Conditions: 10 µM unless noted.
In the next test the test system is TK-10 renal. Conditions: 10 µM unless noted.
Another test has as its system ACHN renal. Conditions: 10 µM unless noted.
The next test relates to CCRF-CEM leukemia. Conditions: 10 µM unless noted.
The next test relates to MOLT-4 leukemia. The settings on record: 10 µM unless noted.
The subject of the next test is CAKI-1 renal. The settings on record: 10 µM unless noted.
The subject of another test is A498 renal. Conditions: 10 µM unless noted.
The next test concerns EKVX NSCLC. Conditions: 10 µM unless noted.

For the compound `Cc1cc(C)cc(NC(=O)Cn2cc(COn3nnc4ccccc43)nn2)c1`, the growth in the test with HCT-15 colon was 106%; with HT29 colon, 104%; in the test with SNB-75 CNS it was 96.3%; with SNB-19 CNS, 96.2%; in the test with U251 CNS, 103%; in the test on PC-3 prostate it was 97.9%. In addition, the growth in the test with SK-MEL-5 melanoma is 101%; with UACC-62 melanoma it was 96.9%; in the test with LOX IMVI melanoma, 100%; in the test on SK-MEL-28 melanoma, 100%; in the test with SK-MEL-2 melanoma it was 105%; with SN12C renal, 97.3%. For the same compound, the growth was 92.5% in the test on UO-31 renal; 100% with TK-10 renal; 100% in the test on ACHN renal; 105% with CCRF-CEM leukemia; 100% in the test with MOLT-4 leukemia.

For the compound `Cc1ccc(C2CC(c3ccc(S(=O)(=O)NCCNc4nc(Nc5ccc(F)cc5)nc(N(C)C)n4)cc3)=Nc3c(N)nc(N)nc3N2)cc1` (stereo not drawn), the growth is 29.1% with HCT-15 colon; -14.3% (active) in the test with HT29 colon; 77.7% in the test with SNB-75 CNS; 60.4% in the test on SNB-19 CNS; 47.3% in the test on U251 CNS; 33.5% in the test with PC-3 prostate. In addition, the growth was 29.1% in the test with SK-MEL-5 melanoma; 63.7% in the test on UACC-62 melanoma; 6.81% (active) in the test on LOX IMVI melanoma; 59.8% in the test with SK-MEL-28 melanoma; 76.9% in the test with SK-MEL-2 melanoma; 74.2% with SN12C renal. Moreover, the growth with UO-31 renal was 67.4%; in the test on TK-10 renal, 96.5%; with ACHN renal, 61%; in the test on CAKI-1 renal, 76.9%; in the test with A498 renal it was 89.2%; with MOLT-4 leukemia it was 4.77% (active).

For the compound `CCCCn1c(O)c(N=Nc2nc(-c3cc4ccccc4oc3=O)cs2)c2cc(Br)ccc21`, the growth in the test with HCT-15 colon was 102%; in the test with HT29 colon, 112%; in the test with SNB-75 CNS, 102%; in the test with SNB-19 CNS it was 95.3%; in the test with U251 CNS, 101%; in the test with PC-3 prostate it was 97.4%. Moreover, the growth with SK-MEL-5 melanoma was 98.3%; in the test on UACC-62 melanoma, 93.5%; with LOX IMVI melanoma, 94.7%; in the test on SK-MEL-28 melanoma, 104%; with SK-MEL-2 melanoma, 116%; with SN12C renal, 101%. In addition, the growth in the test with UO-31 renal is 85%; with TK-10 renal it was 115%; with ACHN renal, 106%; in the test with CAKI-1 renal it was 102%; in the test with CCRF-CEM leukemia, 104%; with MOLT-4 leukemia, 107%.

As for `C=CC[N+](C)(C)CCn1c2ccccc2c2nc3cc(C)c(C)cc3nc21`, the growth was 106% in the test on HCT-15 colon; 105% in the test with HT29 colon; 88.5% with SNB-75 CNS; 19.2% with SNB-19 CNS; 72.9% in the test with U251 CNS; 97.4% in the test with PC-3 prostate. The growth with SK-MEL-5 melanoma is 63.7%; with UACC-62 melanoma, 97.1%; with SK-MEL-28 melanoma, 79.6%; in the test on SK-MEL-2 melanoma, 112%; in the test on EKVX NSCLC, 89.7%; in the test on SN12C renal, 14.2%. The growth with UO-31 renal was 71%; with TK-10 renal, 106%; in the test with ACHN renal, 107%; in the test on CAKI-1 renal it was 90%; in the test with A498 renal it was 115%; in the test with CCRF-CEM leukemia, 102%. In addition, in the test with MOLT-4 leukemia, the growth was 116%.

With `O=C1CCCc2cc(OCC(=O)N3CCCCC3)ccc2N1`, the growth with HCT-15 colon is 105%; in the test with HT29 colon it was 127%; in the test with SNB-75 CNS it was 101%; with SNB-19 CNS, 99.7%; in the test with U251 CNS, 107%; in the test on PC-3 prostate, 109%. The growth in the test on SK-MEL-5 melanoma is 104%; in the test with UACC-62 melanoma, 105%; with LOX IMVI melanoma it was 97.1%; with SK-MEL-28 melanoma, 119%; with SK-MEL-2 melanoma it was 111%; in the test with SN12C renal, 114%. For the same compound, the growth in the test on UO-31 renal was 92.9%; in the test with TK-10 renal, 104%; in the test with ACHN renal, 107%; in the test on CAKI-1 renal, 96.7%; in the test on A498 renal, 114%; with CCRF-CEM leukemia, 98.4%. Moreover, in the test with MOLT-4 leukemia, the growth was 102%.

As for `Cn1nc(C(F)(F)F)cc1-c1cc(Cl)c(COc2ccc(Cl)cc2)c(-c2ccc(Cl)c(C(F)(F)F)c2)c1O`, the growth with HCT-15 colon was -39.5% (active); in the test with HT29 colon, 6.65% (active); in the test with SNB-75 CNS, -22.5% (active); in the test with SNB-19 CNS it was -11.5% (active); with U251 CNS, -24.8% (active); in the test on PC-3 prostate, -12.3% (active). Moreover, the growth is -74.4% (active) in the test with SK-MEL-5 melanoma; -86.1% (active) with UACC-62 melanoma; -48.8% (active) with SK-MEL-28 melanoma; -81.6% (active) in the test with SK-MEL-2 melanoma; -2.8% (active) in the test on EKVX NSCLC; -51.4% (active) in the test with SN12C renal. Moreover, the growth was -48.4% (active) in the test on UO-31 renal; 3.16% (active) in the test with TK-10 renal; -5.03% (active) in the test on ACHN renal; -15.9% (active) with CAKI-1 renal; -11.9% (active) in the test with A498 renal; -34.3% (active) with CCRF-CEM leukemia. The growth with MOLT-4 leukemia is -23.1% (active).

For `C#C[C@]1(O)CC[C@H]2[C@@H]3CC=C4c5sc(-c6ccc([N+](=O)[O-])cc6)nc5CC[C@]4(C)[C@H]3CC[C@@]21C`, the growth was -41.4% (active) with HCT-15 colon; -80.4% (active) in the test on HT29 colon; 93.7% in the test with SNB-75 CNS; 34.5% in the test with SNB-19 CNS; 0.123% (active) with U251 CNS; 1.72% (active) in the test on PC-3 prostate. Besides, the growth was 23% in the test on SK-MEL-5 melanoma; 10.6% in the test on UACC-62 melanoma; -59.9% (active) with LOX IMVI melanoma; -44.8% (active) in the test on SK-MEL-28 melanoma; -42.8% (active) in the test with SK-MEL-2 melanoma; 57% in the test with SN12C renal. The growth in the test on UO-31 renal is -44.8% (active); with TK-10 renal it was 52%; in the test on ACHN renal, 3.11% (active); with CAKI-1 renal, 23.1%; with A498 renal, 6.18% (active); in the test on CCRF-CEM leukemia, 9.17% (active). Moreover, the growth in the test with MOLT-4 leukemia was 10%.

Turning to `O=C(COc1ccc(NC(=O)Nc2ccc(Cl)c(Cl)c2)cc1)N=Nc1c(O)[nH]c2ccccc12`, the growth is 56.1% in the test on HCT-15 colon; -45.9% (active) in the test with HT29 colon; -39.5% (active) with SNB-75 CNS; -24.5% (active) in the test with SNB-19 CNS; -87.7% (active) in the test with U251 CNS; -44.6% (active) in the test with PC-3 prostate. The growth is 25.2% with SK-MEL-5 melanoma; -56.5% (active) in the test with UACC-62 melanoma; -90.4% (active) in the test on SK-MEL-28 melanoma; -41.9% (active) in the test on SK-MEL-2 melanoma; 18.6% in the test on EKVX NSCLC; -32% (active) in the test with SN12C renal. The growth was 87.5% in the test on UO-31 renal; 30.5% in the test on TK-10 renal; 36.9% in the test on ACHN renal; 15.6% in the test on CAKI-1 renal; -53.6% (active) in the test on A498 renal; 37.3% with CCRF-CEM leukemia. Besides, the growth in the test on MOLT-4 leukemia is 1.27% (active).
